Experimental data from PubChem BioAssay.
Results filed as inconclusive are left out. The source made the active and inactive calls. Rule as the data show it, unless noted: active = inhibition above about 80%; inactive = the rest.

Columns and labels:
[1] = growth inhibition of DIPG glioma cells, dose response, cell-based, SU-DIPG-XVII, MIPE5.0, CellTiter-Glo, qHTS (AID 1347060; cut-off not given, nearly all actives have AC50 up to about 26 µM); conditions: SU-DIPG-XVII viability, CellTiter-Glo ATP luminescence
[2] = growth inhibition of DIPG glioma cells, dose response, cell-based, SU-DIPG-XIII, MIPE5.0, CellTiter-Glo, qHTS (AID 1347064; cut-off not given, nearly all actives have AC50 up to about 23 µM); conditions: SU-DIPG-XIII viability, CellTiter-Glo ATP luminescence
[3] = viability loss in pontine glioma line – cell-based, SU-DIPG-XXV, MIPE5.0, CellTiter-Glo, qHTS, dose response (AID 1347065; cut-off not given, nearly all actives have AC50 up to about 26 µM;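 also: cells exposed to compound for 48 hours before ATP readout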); conditions: CellTiter-Glo ATP luminescence
[4] = JHH-DIPG-1 glioma cell viability, MIPE5.0 library, CellTiter-Glo luminescence, qHTS (AID 1347067; cut-off not given, nearly all actives have AC50 up to about 26 µM;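 also: cells exposed to compound for 48 hours before readout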); conditions: JHH-DIPG-1 glioma viability, CellTiter-Glo ATP luminescence
[5] = SU-DIPG-XXV glioma cell viability, MIPE5.0 library, qHTS (AID 1347068; cut-off not given, nearly all actives have IC50 up to about 30 µM)
[6] = LFS_MB_P medulloblastoma growth inhibition, cell-based, chromothripsis tumors, cisplatin or BGB combos (AID 1671449); conditions: LFS_MB_P medulloblastoma cells;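 also: cells exposed for 96 hours; 0% = vehicle DMSO and 100% = killing by high DMSO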
[7] = HDN33 neuroblastoma growth inhibition, cell-based, chromothripsis tumors, cisplatin or BGB combos (AID 1671450); conditions: HDN33 neuroblastoma cells, stronger effect = higher value;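 also: cells exposed to compound for four days; 0% = vehicle DMSO and 100% = cell killing by high DMSO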
[8] = ICB984 medulloblastoma cell growth inhibition, synergistic combos for chromothripsis tumors, cisplatin or BGB combos (AID 1671451; call rule not given here;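 also: cells exposed for 96 hours before readout; 0% = vehicle DMSO and 100% = killing by high DMSO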); conditions: ICB984 medulloblastoma cells, drug combinations, stronger effect = higher value
[9] = LFS_MB_1R medulloblastoma cell growth inhibition, synergistic combos for chromothripsis tumors, cisplatin or BGB combos (AID 1671452); conditions: LFS_MB_1R medulloblastoma cells, stronger effect = higher value;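 also: cells exposed for 96 hours before readout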
[10] = HTB85 osteosarcoma cell growth inhibition, synergistic combos for chromothripsis tumors, BGB or cisplatin IC20 combos (AID 1671453); conditions: HTB85 osteosarcoma cells, drug combinations, stronger effect = higher value;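 also: cells exposed for 96 hours before readout; 0% = vehicle DMSO and 100% = high DMSO killing control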
[11] = CRL2098 osteosarcoma cell growth inhibition, synergistic combos for chromothripsis tumors, BGB or cisplatin IC20 combos (AID 1671454); conditions: CRL2098 osteosarcoma cells, drug combinations, stronger effect = higher value;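 also: cells exposed for 96 h before readout; 0% = vehicle DMSO and 100% = killing by high DMSO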
[12] = HD-MB03 medulloblastoma cell growth inhibition, synergistic combos for chromothripsis tumors, BGB or cisplatin IC20 combos (AID 1671455; in the data active = inhibition above about 83%;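 also: 0% = vehicle DMSO and 100% = high DMSO as cytotoxic control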); conditions: HD-MB03 medulloblastoma cells, stronger effect = higher value
[13] = UWB1.289 ovarian carcinoma cell growth inhibition, synergistic combos for chromothripsis tumors, BGB or cisplatin combos (AID 1671456); conditions: UWB1.289 ovarian carcinoma cells, stronger effect = higher value;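 also: cells exposed to compound for four days; 0% = vehicle DMSO and 100% = killing by high DMSO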
[14] = LFS_MB_2R medulloblastoma cell growth inhibition, synergistic combos for chromothripsis tumors, cisplatin combos (AID 1671457); conditions: LFS_MB_2R medulloblastoma cells, stronger effect = higher value;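 also: cells exposed to compound for four days before readout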
[15] = MDA-MB-436 breast carcinoma cell growth inhibition, synergistic combos for chromothripsis tumors, BGB or cisplatin combos (AID 1671458; call rule not given here;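 also: cells exposed for 96 hours; 0% = vehicle DMSO and 100% = killing by high DMSO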); conditions: MDA-MB-436 breast carcinoma growth inhibition, drug combinations, stronger effect = higher value
[16] = UWB1.289_BRCA1 ovarian cancer growth, cell-based, BGB or cisplatin combinations (AID 1671459); conditions: UWB1.289 BRCA1 ovarian carcinoma, drug combinations, stronger effect = higher value
[17] = human astrocyte viability loss, single and combined drugs, cytotoxicity control for chromothriptic childhood tumor combination screen, cell-based, BGB or cisplatin IC20 combos (AID 1671460); conditions: Human astrocytes, drug combinations, stronger effect = higher value;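 also: cells exposed to compounds for 96 hours before viability readout; 0% = vehicle and 100% = killing control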
[18] = growth inhibition of BT084 medulloblastoma cells, cell-based, ICGC_MB145, cisplatin and BGB IC40 combos (AID 1671461); conditions: drug combinations, stronger effect = higher value;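 also: cells exposed to drugs for 96 hours; 0% = vehicle DMSO and 100% = high DMSO full killing control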
[19] = growth inhibition of RCMB18 medulloblastoma cells, cell-based, cisplatin and BGB IC40 combos (AID 1671462); conditions: stronger effect = higher value;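 also: cells exposed to compound for four days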
[20] = growth inhibition of CRL1545 osteosarcoma cells, cell-based, cisplatin and BGB IC20 combos (AID 1671464); conditions: stronger effect = higher value;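 also: cells exposed to compound for 96 hours before readout; 0% = vehicle DMSO and 100% = high DMSO killing control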
[21] = measured here: combination with BGB IC40, at 0.05 µM
[22] = measured here: with BGB IC20 combination, at 0.5 µM
[23] = measured here: with cisplatin IC20 combination, at 0.5 µM
[24] = measured here: combination with cisplatin, at 0.5 µM
[25] = measured here: combination with cisplatin, at 5 µM

SMILES: NC1CCC(N[C@@H]2C[C@H]2c2ccccc2)CC1 (stereo partly drawn)
- outcome [1]: inactive
- outcome [2]: inactive
- outcome [3]: inactive
- outcome [4]: inactive
- outcome [5]: inactive
- inhibition ([6]; at 0.5 µM, stronger effect = higher value): 20.5% (inactive)
- inhibition ([6]; measured here: combination with BGB IC20, at 0.005 µM): -7.63%
- inhibition ([6]; measured here: combination with BGB IC40, at 0.005 µM): -36.6%
- inhibition [6, 21]: -4.73%
- inhibition ([6]; measured here: combination with cisplatin, at 0.5 µM, stronger effect = higher value): 61.5%
- inhibition ([6]; measured here: combination with cisplatin, at 5 µM, stronger effect = higher value): -33.8%
- inhibition ([7]; BGB combo, at 5 µM): -29.3%
- inhibition ([7]; at 0.5 µM): -3.39% (inactive)
- inhibition ([7]; cisplatin combo, at 5 µM): -5%
- inhibition [7, 22]: -15.4%
- inhibition [7, 23]: -4.58%
- inhibition ([7]; single agent, at 5 µM): -15%
- inhibition ([8]; BGB IC20 combo, at 0.005 µM): 1.45%
- inhibition ([8]; BGB IC40 combo, at 0.005 µM): -40%
- inhibition ([8]; BGB IC40 combo, at 0.05 µM): -44.5%
- inhibition ([8]; at 0.5 µM): -31.6% (inactive)
- inhibition ([8]; cisplatin combo, at 0.05 µM): -50.3%
- inhibition ([8]; cisplatin combo, at 0.5 µM): -54.9%
- inhibition ([8]; cisplatin combo, at 5 µM): -29.9%
- inhibition ([8]; measured here: 5 uM single agent, at 5 µM): -0.182%
- inhibition ([9]; at 0.5 µM): -25.6% (inactive)
- inhibition [9, 21]: -43.6%
- inhibition [9, 24]: -41.7%
- inhibition [9, 25]: -14.7%
- inhibition ([10]; at 0.5 µM): 0.26% (inactive)
- inhibition ([10]; measured here: with BGB IC20, at 0.5 µM): 13%
- inhibition ([10]; measured here: with BGB IC20, at 5 µM): 4.36%
- inhibition ([10]; measured here: with cisplatin IC20, at 0.5 µM): -8.09%
- inhibition ([10]; measured here: with cisplatin IC20, at 5 µM): 0.769%
- inhibition ([10]; single agent, at 5 µM): 26.6%
- inhibition ([11]; at 0.5 µM): -30% (inactive)
- inhibition ([11]; measured here: combination with BGB at IC20, at 0.5 µM): 8.8%
- inhibition ([11]; measured here: combination with cisplatin at IC20, at 0.5 µM): -54.3%
- inhibition ([12]; at 0.5 µM): -7.1% (inactive)
- inhibition ([12]; measured here: combo with BGB at IC20, at 0.5 µM): -21.2%
- inhibition ([12]; measured here: combo with cisplatin at IC20, at 0.5 µM): 17.1%
- inhibition ([13]; at 0.5 µM): -1.76% (inactive)
- inhibition ([13]; measured here: inhibition with BGB combination, at 0.05 µM): -8.52%
- inhibition ([13]; measured here: inhibition with cisplatin combination, at 0.05 µM): -20.9%
- inhibition ([14]; at 0.5 µM): -35.8% (inactive)
- inhibition [14, 24]: -40%
- inhibition [14, 25]: -27.2%
- inhibition ([15]; at 0.5 µM): -9.19% (inactive)
- inhibition ([15]; measured here: BGB combination, at 0.5 µM): -1.28%
- inhibition ([15]; measured here: BGB combination, at 5 µM): -16.2%
- inhibition ([15]; measured here: cisplatin combination, at 0.5 µM): -20.5%
- inhibition ([15]; measured here: cisplatin combination, at 5 µM): -12.9%
- inhibition ([16]; BGB combination, concentration series, at 5 µM): -9.67%
- inhibition ([16]; at 0.5 µM): 0.86% (inactive)
- inhibition ([16]; cisplatin combination, concentration series, at 5 µM): 21.2%
- inhibition ([17]; at 0.5 µM): 11.2% (inactive)
- inhibition ([17]; measured here: combo with BGB IC20, at 0.5 µM): 8.8%
- inhibition ([17]; measured here: combo with cisplatin IC20, at 0.5 µM): 10.6%
- inhibition ([18]; at 0.5 µM): -8.52% (inactive)
- inhibition ([18]; cisplatin combination, at 0.5 µM): -9.89%
- inhibition ([18]; cisplatin combination, at 5 µM): -5.53%
- inhibition ([18]; measured here: BGB IC40 combination 0.05 uM, at 0.05 µM): 65.9%
- inhibition ([18]; single agent, at 5 µM): 3.43%
- inhibition ([19]; at 0.5 µM): -11.5% (inactive)
- inhibition ([19]; cisplatin combo, at 5 µM): -6.41%
- inhibition ([19]; measured here: BGB IC40 combination, at 0.05 µM): -13.6%
- inhibition [19, 24]: -9.08%
- inhibition ([19]; single agent, at 5 µM): -32.3%
- inhibition ([20]; at 0.5 µM): -40.7% (inactive)
- inhibition [20, 22]: -47.5%
- inhibition [20, 23]: -37.3%
- inhibition ([20]; single agent, at 0.05 µM): -32.5%
- inhibition ([20]; single agent, at 5 µM): -26.5%
